Assay results as given in article PMC13083723 (Patterns, 2026).
Hit rate of the full screen: of about 5,400 compounds, about 190 (3.5%) showed an effect of 50% or more. Only a selection was taken, and strong results are over-represented in it overall. Residues, ends and D or L forms follow the SMILES beside them. *: point of attachment. NHCH2CH2OH = OCCN*; For = O=C*

These compounds were tested on Vero-E6 (assay: primary screen, phospholipidosis by LipidTOX staining; higher = more effect of the substance). Conditions: 10 µM.
How it was run: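 Drug-induced phospholipidosis detected with HCS LipidTOX Red reagent in Vero-E6 cells. Compounds tested at 10 μM, with amiodarone (10 μM) as positive control and DMSO (0.1 v/v %) as vehicle.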

Row | Structure (SMILES) | result_ITMP [%]
1 | COc1cc(NC(=O)c2ccc(-c3ccc(Cl)cc3)o2)cc(OC)c1 | 2.29
2 | C[C@H](CCC(=O)O)[C@H]1CC[C@H]2[C@@H]3CC[C@@H]4C[C@H](O)CC[C@]4(C)[C@H]3CC[C@]12C | -0.58
3 | CN1CCN(CCCN2c3ccccc3Sc3ccc(S(=O)(=O)N(C)C)cc32)CC1 | 50.3
4 | COc1ccccc1N1CCN(CCN2C(=O)c3ccccc3C(C)(C)C2=O)CC1 | 2.7
5 | CCCCCCCCC(=O)N[C@H](CN1CCCC1)[C@H](O)c1ccc2c(c1)OCCO2 | 63.4
6 | CS(=O)(=O)CCNCc1nc(-c2ccc3ncnc(Nc4ccc(OCc5cccc(F)c5)c(Cl)c4)c3c2)cs1 | 2.46
7 | CN1C2C=C(c3sccc3Br)CC1CC2 (centres unmarked) | 6.82
8 | OCc1ccc(-c2nn(Cc3ccccc3)c3ccccc23)o1 | -1.24
9 | CC(N)Cc1cccc(O)c1 (centres unmarked) | -6.46
10 | CC(=O)O[C@@]12CO[C@@H]1C[C@H](O)[C@@]1(C)C(=O)[C@H](O)C3=C(C)[C@@H](O)C[C@@](O)([C@@H](OC(=O)c4ccccc4)[C@H]21)C3(C)C | -5.35
11 | CC1(C)CC[C@]2(C(=O)O)CC[C@]3(C)[C@H](C(=O)C=C4[C@@]5(C)C=C(C#N)C(=O)C(C)(C)[C@@H]5CC[C@]43C)[C@@H]2C1 | -1.94
12 | C=CC(=O)Nc1cc2c(Nc3ccc(F)c(Cl)c3)ncnc2cc1OCCCN1CCOCC1 | 4.03
13 | Nc1ncccc1-c1nc2ccc(-c3ccccc3)nc2n1-c1ccc(C2(N)CCC2)cc1 | 91.9
14 | CC(C)Cc1ccc(C(C)C(=O)O)cc1 (centres unmarked) [R4A_0001344_001 / SPE_A17655518] | -3.6
15 | C#Cc1cnc(O)nc1O | -3.59
16 | Nc1ncnc2c1ncn2C1OC2COP(=O)([O-])OC2C1O (centres unmarked) | -10.8
17 | COc1ccc2c(C)nc(Nc3nc(=O)c(C)c(C)[nH]3)nc2c1 | 0.3
18 | CC(C(=O)OC1CC2CCC(C1)N2C)c1ccc(Br)cc1 (centres unmarked) | 20.6
19 | Cc1cc(Nc2ccc(NC(=O)c3ccc(Nc4ccnc5ccccc45)cc3)cc2)nc(N)n1 | 13.5
20 | O=C(O[C@H]1CN2CCC1CC2)N1CCc2ccccc2[C@@H]1c1ccccc1 | 59.2
21 | O=c1[nH]c2ccccc2n1CCCN1CCN(C(c2ccccc2)c2ccccc2)CC1 | 26.4
22 | NC[C@@](O)(c1ccc(Cl)cc1)c1ccc(-c2cn[nH]c2)cc1 | 63.1
23 | NC(N)=NC(=O)c1cnn(-c2cccc3ncccc23)c1C1CC1 | -1.94

Row | Structure (SMILES) | result_ITMP [%]
24 | Cn1cc(C2=C(c3cn(CCCSC(=N)N)c4ccccc34)C(=O)NC2=O)c2ccccc21 | 15.8
25 | CCCCOc1c(C(=O)c2c(F)cc(C)cc2F)cnc2[nH]ncc12 | 7.58
26 | O=C(O)[C@@H]1C[C@@H](C2CCCCC2)CN1C(=O)CP(=O)(O)CCCCc1ccccc1 | -0.11
27 | CC/C(=C(\c1ccc(OCCN(C)C)cc1)c1cccc(O)c1)c1ccccc1 | 77.7
28 | CCNC(=O)CCC(N)C(=O)O (stereo in doubt) | -4.2
29 | O=C(CN1C2=NCCN2c2ccccc21)c1ccc(-c2ccccc2)cc1 | 53.9
30 | CCCCC[C@H](O)/C=C/[C@@H]1[C@H]2C/C(=C/CCCC(=O)[O-])O[C@H]2C[C@H]1O | 0.37
31 | N=C(N)NCCC[C@@H](NC(=O)[C@@H]1CCCN1C(=O)[C@@H]1CSSC[C@H](N)C(=O)N[C@@H](Cc2ccc(O)cc2)C(=O)N[C@@H](Cc2ccccc2)C(=O)N[C@@H](CCC(N)=O)C(=O)N[C@@H](CC(N)=O)C(=O)N1)C(=O)NCC(N)=O | -1.55
32 | C=C1/C(=C\C=C2/CCC[C@]3(C)[C@@H]([C@H](C)/C=C/[C@@H](O)C4CC4)CC[C@@H]23)C[C@@H](O)C[C@@H]1O | -1.18
33 | CCN(CC)CCCCNc1ncc2cc(-c3c(Cl)cccc3Cl)c(NC(=O)NC(C)(C)C)nc2n1 | 69.2
34 | COc1cccc(C(=O)CCN[C@@H](C)[C@H](O)c2ccccc2)c1 | 1.52
35 | COc1cc2ncn(-c3cc(OCc4ccccc4C(F)(F)F)c(C(N)=O)s3)c2cc1OC | -2.1
36 | C[N+](C)(C)CCOP(=O)([O-])OP(=O)([O-])OC[C@H]1O[C@@H](n2ccc(N)nc2=O)[C@H](O)[C@@H]1O | 10.2
37 | CCCC1(CCC)CCC2(CCN(CCCN(CC)CC)C2)CC1 | 109
38 | Cc1cc(CN)cc(C)c1NC(=O)c1ccc(-c2cc(Cl)ccc2Cl)o1 | 36.2
39 | Cn1cc(-c2ccc3ncc(Cc4ccc5ncccc5c4)n3n2)cn1 | 3.96
40 | CCOc1cc(C(=O)N2CCC(N3CCN(C)CC3)CC2)ccc1Nc1ncc2c(n1)N(C1CCCC1)c1ccccc1C(=O)N2C | 14.1
41 | CC1(C)S[C@@H]2[C@H](NC(=O)C(C(=O)[O-])c3ccccc3)C(=O)N2[C@H]1C(=O)[O-] (some centres unmarked) | -1.48
42 | NCCCCCC(O)(P(=O)([O-])O)P(=O)(O)O | -0.14
43 | CNCC[C@H](Oc1cccc2ccccc12)c1cccs1 | 92.6
44 | Nc1nc(=O)c2c([nH]1)NCC(CNc1ccc(C(=O)N[C@@H](CCC(=O)[O-])C(=O)[O-])cc1)N2C=O (some centres unmarked) | -2.25
45 | CC(NCCC(c1ccccc1)c1ccccc1)c1ccccc1 (centres unmarked) | 43.7
46 | CC(=O)NCCc1c[nH]c2ccccc12 | -3.74

Row | Structure (SMILES) | result_ITMP [%]
47 | CCCn1c(=O)c2nc(C3CCCC3)[nH]c2n(CCC)c1=O | 9.14
48 | c1cc2c(c(N3CCNCC3)c1)OCCO2 | -1.86
49 | CC[C@H](C)[C@H](NC(=O)[C@H](CCC(=O)O)NC(=O)[C@H](CCC(=O)O)NC(=O)[C@H](Cc1ccccc1)NC(=O)[C@H](CC(=O)O)NC(=O)CNC(=O)[C@H](CC(N)=O)NC(=O)CNC(=O)CNC(=O)CNC(=O)CNC(=O)[C@@H]1CCCN1C(=O)[C@H](CCCNC(=N)N)NC(=O)[C@@H]1CCCN1C(=O)[C@H](N)Cc1ccccc1)C(=O)N1CCC[C@H]1C(=O)N[C@@H](CCC(=O)O)C(=O)N[C@@H](CCC(=O)O)C(=O)N[C@@H](Cc1ccc(O)cc1)C(=O)N[C@@H](CC(C)C)C(=O)O | 0.65
50 | COc1ccc2[nH]c3nnc(C)c-3c(NCCOCCO)c2c1 | -1.31
51 | CC(C)Cc1ccc(C(C)C(=O)O)cc1 (centres unmarked) [R4A_0001344_001 / SPE_M64062803] | -5.52
52 | O=C1NNc2nc(CN3Cc4ccccc4C3)nc3cccc1c23 | 0.43
53 | CN1C2CCC1CC(OC(c1ccccc1)c1ccc(Cl)cc1)C2 (centres unmarked) | 98.3
54 | CC(C)CC(NC(=O)C(C)NC(=O)CNC(=O)C(NC=O)C(C)C)C(=O)NC(C)C(=O)NC(C(=O)NC(C(=O)NC(C(=O)NC(Cc1c[nH]c2ccccc12)C(=O)NC(CC(C)C)C(=O)NC(Cc1c[nH]c2ccccc12)C(=O)NC(CC(C)C)C(=O)NC(Cc1c[nH]c2ccccc12)C(=O)NC(CC(C)C)C(=O)NC(Cc1c[nH]c2ccccc12)C(=O)NCCO)C(C)C)C(C)C)C(C)C (centres unmarked) (For-VGALAVVVWLWLWLW-NHCH2CH2OH; configuration not given here) | -8.15
55 | CN1CCN(C2=Nc3ccccc3Sc3ccc(Cl)cc32)CC1 | 26.7
56 | CN(C(=O)CN1C(=O)COc2cc(Cl)c(Cl)cc21)[C@@H](CN1CCCC1)c1ccc(-c2cccc(C(N)=O)c2)cc1 | 41.8
57 | O=C(c1ccc(F)c(F)c1Nc1ccc(I)cc1F)N1CC(O)([C@@H]2CCCCN2)C1 | 78.8
58 | C[C@H](CCC(=O)[O-])[C@H]1CCC2C3C(=O)CC4CC(=O)CC[C@]4(C)C3CC(=O)[C@@]21C (some centres unmarked) | 4.65
59 | Cc1onc(-c2c(F)cccc2Cl)c1C(=O)N[C@@H]1C(=O)N2[C@@H]1SC(C)(C)[C@@H]2C(=O)[O-] | -6.63
60 | COc1ccc(C[C@@H](C)[C@@H](C)Cc2ccc(OC)c(OC)c2)cc1OC | 6.63
61 | O=C1CN(/N=C/c2ccc(-c3ccc([N+](=O)[O-])cc3)o2)C(=O)[N-]1 | -3.77
62 | CN1CCC(=C2c3ccccc3C=Cc3ccccc32)CC1 | 77.3
63 | NS(=O)(=O)NCCNc1nonc1/C(=N\c1ccc(F)c(Br)c1)NO | -3.83
64 | C[C@H](Nc1ncnc2[nH]cnc12)c1cc2ccc(F)cc2nc1-c1ccccn1 [R4A_0002240_001 / SPE_K21077415] | -0.96
65 | NC(CSC(c1ccccc1)(c1ccccc1)c1ccccc1)C(=O)O (stereo in doubt) | -1.96
66 | CNCCC(Oc1ccc(C(F)(F)F)cc1)c1ccccc1 (centres unmarked) | 54.3
67 | NC(=O)[C@@H]1CC[C@@H]2CN1C(=O)N2OS(=O)(=O)[O-] | -0.26
68 | CN(C)CCCO[C@@H]1[C@H]2OC(C)(C)O[C@H]2O[C@@H]1[C@H](O)CO | -8.5
